Test results from PubChem BioAssay.
Unmarked numbers belong to inactive results. The rule behind the calls is not given here.

These compounds were tested against Lethal factor (Bacillus anthracis) (UniProt P15917) (assay: Bacillus anthracis lethal factor inhibition, microsphere flow cytometry protease assay, validation at 10 µM (AID 588461)). Settings: multiplex microsphere protease cleavage assay, active compounds read high.
Lethal factor (Bacillus anthracis), sequence (P15917 whole entry, looked up): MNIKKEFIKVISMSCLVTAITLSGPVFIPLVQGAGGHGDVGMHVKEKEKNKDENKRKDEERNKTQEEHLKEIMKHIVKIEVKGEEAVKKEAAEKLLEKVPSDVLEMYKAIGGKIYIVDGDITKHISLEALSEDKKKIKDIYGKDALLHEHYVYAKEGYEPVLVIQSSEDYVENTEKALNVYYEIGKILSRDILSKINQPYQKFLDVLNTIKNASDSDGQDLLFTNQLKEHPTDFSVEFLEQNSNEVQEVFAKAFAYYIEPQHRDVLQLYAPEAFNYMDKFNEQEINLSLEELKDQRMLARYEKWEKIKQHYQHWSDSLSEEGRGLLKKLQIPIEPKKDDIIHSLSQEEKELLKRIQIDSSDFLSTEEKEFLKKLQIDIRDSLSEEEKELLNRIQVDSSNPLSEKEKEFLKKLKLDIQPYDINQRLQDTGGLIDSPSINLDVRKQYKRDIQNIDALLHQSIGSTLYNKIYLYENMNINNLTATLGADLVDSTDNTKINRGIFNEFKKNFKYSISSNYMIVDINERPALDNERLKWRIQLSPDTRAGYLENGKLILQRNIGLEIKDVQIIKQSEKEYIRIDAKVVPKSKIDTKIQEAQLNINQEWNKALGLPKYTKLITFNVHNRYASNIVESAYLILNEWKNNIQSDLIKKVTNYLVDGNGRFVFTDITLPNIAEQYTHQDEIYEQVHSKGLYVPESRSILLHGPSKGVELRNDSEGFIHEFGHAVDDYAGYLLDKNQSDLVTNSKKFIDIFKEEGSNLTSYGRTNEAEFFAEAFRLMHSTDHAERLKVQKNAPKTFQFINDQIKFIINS

Row | Compound | inhibition [%]
1 | COc1ccc2[nH]cc(C3N4CC5(C)CN3CC(C)(C4)C5=O)c2c1 (stereo unspecified) | 4.1
2 | COc1cc2c(cc1OC)C1(CCCC1)CNC2c1cccc([N+](=O)[O-])c1 (stereo unspecified) | -9.4
3 | O=C(O)CP(=O)(O)O | -2.7
4 | O=C(O)CCn1c(=S)n(CCC(=O)O)c2ccccc21 | 3.1
5 | CC(=O)OCC(=O)[C@@]1(O)[C@H](C)C[C@H]2[C@@H]3CCC4=CC(=O)C=C[C@]4(C)[C@@]3(F)[C@@H](O)C[C@@]21C | 6.7
6 | O=C1C(Cc2c[nH]c3ccccc23)NC(=S)N1Cc1ccccc1 (stereo unspecified) | -1.8
7 | COc1ccc(/C=C/C(=O)Nc2ccccc2C(=O)O)cc1OC | -6
8 | O=C(Cc1cccc2ccccc12)N1CC[C@@]2(O)CCCC[C@H]2C1 | -5.4
9 | O=C(O)c1ccc(C(=O)C(=O)c2ccccc2)cc1 | -6.8
10 | CCN(CC)CCNC(=O)c1cc(S(C)(=O)=O)ccc1OC | 4.7
11 | Cn1c(=O)c(C(=O)NCCO)c(O)c2ccccc21 | -2.2
12 | O=C1Nc2ccc3sc4ccccc4c3c2C1=O | 1.4
13 | O=C(CCC1CCCN(C(=O)c2ccsc2)C1)NCc1ccc(F)c(F)c1 (stereo unspecified) | -6.8
14 | COc1cccc(CC2CC(=O)N(c3ccc4c(C)cc(=O)oc4c3)C2=O)c1 (stereo unspecified) | 4.1
15 | N/C(=N\OC(=O)CCCOc1ccc(Cl)cc1Cl)c1ccccn1 | -0.4
16 | CSCCC(NC(=O)OC(C)(C)C)C(=O)Oc1ccc2c(=O)c(-c3ccc4c(c3)OCCO4)coc2c1 (stereo unspecified) | -1.7
